Laboratory results reported in PubChem BioAssay.
Calls of active or inactive are those of the source. Unless noted, how the calls were made is not given here.

How the values were obtained:
[1] = HepG2 liver cancer cell viability effects, profiling panel, resazurin fluorescence, 24 h, PK04 Diversity Set (AID 1172); settings: higher = more signal; further: test concentration not given here
[2] = basal S. cerevisiae growth modulation, no modifier, primary screen, OD600, strain BY4716, 24 h, basal condition (AID 1173); settings: OD600, 24 h, higher = more signal, called active from +8 up or from −8 down
[3] = MM1S myeloma cell viability, profiling panel, resazurin fluorescence, basal, 24 h, PK04 Diversity Set (AID 1174); settings: higher = more signal, called active from +8 up or from −8 down;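 further: MM1S multiple myeloma cell line; test concentration not given here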
[4] = target: Dihydroorotate dehydrogenase (quinone), mitochondrial (Plasmodium falciparum (isolate 3D7)) (UniProt Q08210); test: PfDHODH enzyme inhibitors, primary screen, biochemical, C-terminal His tag, absorbance 600 nm (AID 1175); settings: DCIP absorbance 600 nm, higher = more signal, called active from +8 up or from −8 down;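 further: recombinant parasite enzyme with a five histidine tag at its C terminus; test concentration not given here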
[5] = P. aeruginosa biofilm formation inhibitors, primary screen, strain PAO1, LB-PBS medium, absorbance 600 nm (AID 1176); further: test concentration not given here; settings: P. aeruginosa PAO1 growth/biofilm, A600, 12 h; higher = more signal
[6] = S. cerevisiae RM11-1a growth modifiers, primary screen, strain RM11-1a, OD600, basal, 24 h (AID 1177); settings: OD600, 24 h, higher = more signal, called active from +8 up or from −8 down;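 further: cultures grown under basal conditions with no added stressor; test concentration not given here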
[7] = E. coli acrAB mutant growth effects, primary screen, E. coli filamentation inducers, strain DRC39, OD650, 24 h (AID 1178); settings: higher = more signal, called active from +8 up or from −8 down;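 further: growth measured as culture turbidity by optical density at 650 nm; test concentration not given here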
[8] = E. coli acrAB mutant growth effects, primary screen, E. coli filamentation inducers, strain DRC39, OD650, 48 h (AID 1179);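 further: screen aims at cell division blockers that make cells filament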; settings: E. coli DRC39 delta-acrAB growth, higher = more signal, called active from +8 up or from −8 down
[9] = RPMI8226 myeloma cell viability, profiling panel, resazurin fluorescence, basal, 24 h, PK04 Diversity Set (AID 1180); settings: higher = more signal;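 further: RPMI8826 multiple myeloma cell line at 5000 cells per well; test concentration not given here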
[10] = target: E3 ubiquitin-protein ligase XIAP (Homo sapiens) (UniProt P98170); test: XIAP binders, primary screen, biophysical, small-molecule microarray, fluorescence 635 nm (AID 1181); settings: small-molecule microarray binding, higher = more signal;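 further: score merges 667 nm emission and signal to noise over triplicate slides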
Sequence of E3 ubiquitin-protein ligase XIAP (Homo sapiens) (P98170 whole entry, looked up): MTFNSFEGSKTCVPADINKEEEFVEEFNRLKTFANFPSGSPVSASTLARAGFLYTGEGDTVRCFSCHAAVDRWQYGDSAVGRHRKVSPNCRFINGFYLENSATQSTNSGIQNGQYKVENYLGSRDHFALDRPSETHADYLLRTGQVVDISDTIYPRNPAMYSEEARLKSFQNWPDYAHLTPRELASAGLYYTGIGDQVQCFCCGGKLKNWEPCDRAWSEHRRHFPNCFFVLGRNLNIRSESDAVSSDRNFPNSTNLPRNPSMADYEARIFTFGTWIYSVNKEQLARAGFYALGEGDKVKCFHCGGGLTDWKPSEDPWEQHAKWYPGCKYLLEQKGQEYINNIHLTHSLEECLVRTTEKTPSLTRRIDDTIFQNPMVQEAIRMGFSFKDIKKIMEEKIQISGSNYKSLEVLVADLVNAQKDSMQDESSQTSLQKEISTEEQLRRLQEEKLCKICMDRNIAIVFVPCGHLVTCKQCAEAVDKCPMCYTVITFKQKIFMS

Sequence of Dihydroorotate dehydrogenase (quinone), mitochondrial (Plasmodium falciparum (isolate 3D7)) (Q08210 whole entry, looked up): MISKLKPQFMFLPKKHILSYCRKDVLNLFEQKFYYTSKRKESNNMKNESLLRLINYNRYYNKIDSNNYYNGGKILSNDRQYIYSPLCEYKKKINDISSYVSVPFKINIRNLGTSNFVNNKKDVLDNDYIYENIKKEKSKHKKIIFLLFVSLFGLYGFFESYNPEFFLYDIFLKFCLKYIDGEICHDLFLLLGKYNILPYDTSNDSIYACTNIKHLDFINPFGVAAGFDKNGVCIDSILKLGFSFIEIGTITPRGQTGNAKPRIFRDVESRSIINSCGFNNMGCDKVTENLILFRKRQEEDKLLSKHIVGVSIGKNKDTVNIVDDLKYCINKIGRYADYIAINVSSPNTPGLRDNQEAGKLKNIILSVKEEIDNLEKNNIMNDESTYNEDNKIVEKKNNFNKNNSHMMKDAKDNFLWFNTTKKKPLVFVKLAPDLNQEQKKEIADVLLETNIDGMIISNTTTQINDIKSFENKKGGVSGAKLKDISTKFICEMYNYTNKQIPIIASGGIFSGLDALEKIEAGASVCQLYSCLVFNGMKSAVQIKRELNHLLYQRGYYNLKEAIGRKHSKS

Row | Compound | z-score [1] | z-score [2] | z-score [3] | composite z-score [4] | z-score [5] | z-score [6] | z-score [7] | z-score [8] | z-score [9] | composite z-score [10]
1 | CC(C)CON=C1C[C@@H](O)[C@@H](O)[C@@H]2[C@@H]3C(=O)N(c4ccc(F)cc4F)C(=O)[C@@H]3CC[C@@H]12 | 0.372 | -1.98 (inactive) | 0.88 (inactive) | -2.1 (inactive) | -0.27 (inactive) | -1.22 (inactive) | 1.01 (inactive) | 0.15 (inactive) | -0.226 | -0.0296
2 | CC(=O)OC[C@H]1O[C@H](CC=NOC[C@@H](O)[C@H]2O[C@@H]3OC(C)(C)O[C@@H]3[C@H]2O)C=C[C@@H]1OC(C)=O | 0.287 | 0.933 (inactive) | -1.15 (inactive) | 0.189 (inactive) | -0.124 (inactive) | 1.08 (inactive) | 0.644 (inactive) | -0.717 (inactive) | -0.754 | 0.013
3 | CCN1C(=O)[C@H]2[C@H]3[C@H](O)[C@H](O)CC(=NNC(=O)OCc4ccccc4)[C@H]3CC[C@H]2C1=O | -0.0019 | -0.277 (inactive) | -0.193 (inactive) | -0.052 (inactive) | 0.814 (inactive) | -0.727 (inactive) | -0.47 (inactive) | -1.79 (inactive) | -0.163 | -0.102
4 | O=C1[C@H]2[C@H]3[C@H](O)[C@H](O)CC(=NO[C@@H]4O[C@H](CO)[C@@H](O)[C@H](O)[C@H]4O)[C@H]3CC[C@H]2C(=O)N1c1ccc(F)cc1F | 0.487 | 0.191 (inactive) | -0.141 (inactive) | -1.08 (inactive) | -0.377 (inactive) | -0.638 (inactive) | 0.166 (inactive) | -0.196 (inactive) | 0.371 | 0.394
5 | O=C1C[C@@H](O)[C@@H](O)[C@@H]2[C@@H]3C(=O)N(Cc4ccccc4)C(=O)[C@@H]3CC[C@H]12 | -0.252 | -0.425 (inactive) | -0.136 (inactive) | 0.318 (inactive) | 0.188 (inactive) | -0.163 (inactive) | -0.418 (inactive) | -0.779 (inactive) | -0.14 | 0.468
6 | O=C1C2=CC[C@H]3C(=O)N(Cc4ccccc4)C(=O)[C@H]3[C@H]2[C@H](O)[C@@H]2O[C@H]12 | 0.35 | -2.16 (inactive) | -5.73 (inactive) | -1.59 (inactive) | 0.0821 (inactive) | -1.22 (inactive) | -0.416 (inactive) | -0.425 (inactive) | -3.38 | 0.0006
7 | C=CC[C@@H]1C=C[C@H](ON=C2C[C@@H](O)[C@@H](O)[C@@H]3[C@@H]4C(=O)N(CC)C(=O)[C@@H]4CC[C@@H]23)[C@@H](CO)O1 | -1.05 | -0.099 (inactive) | -0.415 (inactive) | -2.18 (inactive) | -0.0781 (inactive) | -0.466 (inactive) | -0.939 (inactive) | -1.5 (inactive) | -0.216 | -0.289
8 | C=CC[C@@H]1C=C[C@H](Oc2ccc(C)cc2)[C@@H](COC(=O)NCc2cccc3ccccc23)O1 | 1.08 | -0.469 (inactive) | 0.841 (inactive) | 0.438 (inactive) | 0.119 (inactive) | 0.74 (inactive) | -0.899 (inactive) | -0.629 (inactive) | 0.901 | -0.0559
9 | CC(=O)OC[C@H]1O[C@@H](ON=C(C)CCC(=O)OC[C@H]2O[C@H](C#Cc3ccccc3)C=C[C@@H]2Oc2ccc(C)cc2)[C@H](OC(C)=O)[C@@H](OC(C)=O)[C@@H]1OC(C)=O | 0.0214 | -0.053 (inactive) | 0.364 (inactive) | -0.47 (inactive) | -0.102 (inactive) | 0.0837 (inactive) | 0.297 (inactive) | -0.905 (inactive) | 0.135 | -0.269
10 | CO[C@@H]1COC(=O)[C@H](COCc2ccccc2)NC(=O)CC=C[C@@H](C)[C@H](OC)COC(=O)[C@@H](C)NC(=O)CC=C[C@H]1C | 0.532 | -1.01 (inactive) | -2.05 (inactive) | 0.262 (inactive) | -0.908 (inactive) | 0.496 (inactive) | 1.4 (inactive) | 0.287 (inactive) | -0.795 | -0.0939
11 | CON=C(C)CCC(=O)OC[C@H]1O[C@H](C#Cc2ccccc2)C=C[C@@H]1Oc1ccc(C)cc1 | -0.118 | -0.944 (inactive) | -0.642 (inactive) | 0.444 (inactive) | 0.298 (inactive) | 0.888 (inactive) | 0.556 (inactive) | -1.88 (inactive) | -0.549 | 0.289
12 | CC(C)=NOC(C)CN1CCCc2nc(C)c(C)cc21 (stereo not given) | -0.249 | -0.211 (inactive) | -0.0014 (inactive) | 0.787 (inactive) | 0.854 (inactive) | -0.0702 (inactive) | 0.0251 (inactive) | -0.726 (inactive) | -0.572 | -0.0676
13 | COC(=O)[C@H](C)NC(=O)CCC1CC(OC(=O)NCc2ccc3c(c2)OCO3)CC2(CCCC(COC(=O)NCCC(C)C)O2)O1 (stereo not given in full) | 0.506 | -0.43 (inactive) | -0.274 (inactive) | -0.558 (inactive) | -0.294 (inactive) | -0.774 (inactive) | 0.909 (inactive) | -0.804 (inactive) | 0.0961 | 0.0245
14 | CC(=O)OC[C@H]1O[C@H](CCON=C(C)CCN2CCCc3nc(C)c(C)cc32)C=C[C@@H]1OC(C)=O | 0.0171 | 1.34 (inactive) | -0.102 (inactive) | 0.245 (inactive) | 0.511 (inactive) | 1.3 (inactive) | 0.565 (inactive) | 0.16 (inactive) | -0.0643 | -0.0878
15 | CC(C)=CCCC(C)=CCON=C1C[C@@H](O)[C@@H](O)[C@@H]2[C@@H]3C(=O)N(C4CCCCC4)C(=O)[C@@H]3CC[C@H]12 | -0.346 | -0.339 (inactive) | -2.69 (inactive) | 0.235 (inactive) | -0.437 (inactive) | 0.577 (inactive) | 0.354 (inactive) | 0.683 (inactive) | -1.7 | -0.111
16 | COc1ccc(COC(=O)NN=C2C[C@@H](O)[C@@H](O)[C@@H]3[C@@H]4C(=O)N(c5cccc(Oc6ccccc6)c5)C(=O)[C@@H]4CC[C@H]23)cc1 | 0.609 | -1.08 (inactive) | -0.341 (inactive) | -2.56 (inactive) | -0.872 (inactive) | -1.02 (inactive) | 0.829 (inactive) | 0.751 (inactive) | 0.487 | 0.274
17 | CO[C@@H]1COC(=O)[C@@H]2CCCN2C(=O)[C@@H](C)COC(=O)CCC[C@H]1C | -0.668 | -0.482 (inactive) | -0.27 (inactive) | -1.47 (inactive) | -0.197 (inactive) | -2.66 (inactive) | -0.0549 (inactive) | -0.0609 (inactive) | -0.304 | 0.134
18 | COc1ccc(OC[C@@H]2CC3[C@@H](c4ccc(Br)cc4)[C@H](C)CC[C@H]3C(=O)O2)cc1 (stereo not given in full) | 0.527 | -0.845 (inactive) | 0.364 (inactive) | 0.301 (inactive) | -0.315 (inactive) | 0.0086 (inactive) | -0.941 (inactive) | -1.58 (inactive) | 1.04 | 0.326
19 | COC(=O)[C@H](C)NC(=O)CCC1CC(OC(=O)NCc2cccc3ccccc23)CC2(CCCC(COC(=O)NCCC(C)C)O2)O1 (stereo not given in full) | 0.817 | -0.274 (inactive) | 0.505 (inactive) | -1.24 (inactive) | -0.0691 (inactive) | -0.186 (inactive) | 0.443 (inactive) | 0.594 (inactive) | 0.452 | -0.191
20 | C#CCCCON=C1C[C@@H](O)[C@@H](O)[C@@H]2[C@@H]3C(=O)N(C4CCCCC4)C(=O)[C@@H]3CC[C@@H]12 | -0.673 | -3.17 (inactive) | -0.0738 (inactive) | -1.65 (inactive) | 0.164 (inactive) | -1.88 (inactive) | 0.587 (inactive) | 0.311 (inactive) | 0.321 | -0.392
21 | CCOC(=O)CCN1C(=O)[C@H]2[C@H]3[C@H](O)[C@H](O)CC(=NNC(=O)OCC)[C@H]3CC[C@H]2C1=O | -0.207 | -1.01 (inactive) | 0.137 (inactive) | 0.519 (inactive) | 0.614 (inactive) | 0.235 (inactive) | -0.216 (inactive) | -0.318 (inactive) | -0.0651 | 0.106
22 | COC(=O)[C@H](C)NC(=O)CCC1CC(OC(=O)NCCc2ccc(F)cc2)CC2(CCCC(COC(=O)NCC3CCCCC3)O2)O1 (stereo not given in full) | 0.427 | -0.491 (inactive) | 1.05 (inactive) | -2.53 (inactive) | -0.919 (inactive) | 0.363 (inactive) | -0.603 (inactive) | -0.741 (inactive) | 0.13 | 0.514
23 | COc1ccc(COC(=O)NN=C2C[C@@H](O)[C@@H](O)[C@@H]3[C@@H]4C(=O)N(C[C@@H]5CCCO5)C(=O)[C@@H]4CC[C@H]23)cc1 | -0.161 | 1.29 (inactive) | 0.0829 (inactive) | -0.395 (inactive) | -0.0485 (inactive) | 0.293 (inactive) | 0.16 (inactive) | 0.0875 (inactive) | -0.631 | 0.0679
